Consider 21 compounds from PubChem BioAssay (EPA / NIEHS).

Molecules are shown by their SMILES. Inconclusive results are not listed. Activity calls are given as the source filed them. How the source made its calls: active means hit-call score of the fitted dose curve at least 0.9, where 1 is the maximum; inconclusive means response in the unintended direction; inactive means score below 0.9.

Test system in one experiment: not listed separately
Briefly: STM_H9_NormalizedViability: Cytotoxicity Assessment at 120 hours in the Stemina devTOX quickPredict H9 human embryonic stem cell (hESC)-based Assay (AID 2283784). The gist of the method:
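Undifferentiated H9 hESCs kept pluripotent were exposed to compound, with media and chemical replaced every 24h. CellTiter-Fluor protease-substrate fluorescence was background-corrected and normalized per plate to the 0.1% DMSO vehicle; signal loss indicates reduced viability.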
As to `Cc1nn(C)c(Oc2ccccc2)c1C=NOCc1ccc(C(=O)OC(C)(C)C)cc1`, the AC50 is 0.0346 µM (active).

Consider `C#CCOC(=O)[C@@H](C)Oc1ccc(Oc2ncc(Cl)cc2F)cc1`, for which the AC50 was 76 µM (active).

As for `CCN(Cc1c(F)cccc1Cl)c1c([N+](=O)[O-])cc(C(F)(F)F)cc1[N+](=O)[O-]`, the AC50 is 50 µM (active).

Turning to `CC(C)(C)[C@@H](O)[C@@H](Cc1ccc(Cl)cc1)n1cncn1`, the result was inactive.

On to `CCCCOC(=O)[C@@H](C)Oc1ccc(Oc2ccc(C(F)(F)F)cn2)cc1`, for which the AC50 was 73.8 µM (active).

Consider `CCSC(=O)N(CC(C)C)CC(C)C`, for which the outcome was inactive.

On to `OB(O)O`, for which the result was inactive.

Regarding `CCOC(=O)C(C)Oc1ccc(Oc2cnc3cc(Cl)ccc3n2)cc1` (centres undefined), the outcome was inactive.

For `S=C(S)NCCNC(=S)S.[Mn+2].[S-]C([S-])=NCCN=C([S-])[S-].[Zn+2]`, the result was inactive.

`N#CSCSc1nc2ccccc2s1`: the half-maximal activity concentration (AC50) is 17.3 µM (active).

On to `COC(=O)c1ccc(I)cc1S(=O)(=O)NC(=O)Nc1nc(C)nc(OC)n1`, for which the outcome was inactive.

Consider `CCCCCOC(=O)COc1cc(N2C(=O)C3=C(CCCC3)C2=O)c(F)cc1Cl`, for which the result was inactive.

For the compound `CCCCOC(=O)C(C)Oc1ccc(Oc2ccc(C(F)(F)F)cn2)cc1` (centres undefined), the result was inactive.

`N[C@@H](Cc1cc(I)c(Oc2ccc(O)c(I)c2)c(I)c1)C(=O)O`: the result was inactive.

As to `S=C([S-])NCCNC(=S)[S-].[Mn+2]`, the outcome was inactive.

With `CCCN(CCC)c1c([N+](=O)[O-])cc(C(F)(F)F)c(N)c1[N+](=O)[O-]`, the result was inactive.

As to `COC(=O)c1ccccc1C(=O)O`, the result was inactive.

Another experiment deals with AR (gene 367) (UniProt P10275). As to the kind of experiment: ACEA_AR_antagonist_80hr: ACEA Biosciences xCELLigence Real-Time Cell Analysis on Androgen Receptor Antagonism for Proliferation (AID 2283787).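 Further: 22Rv1 human prostate cancer cells with growth followed by electrical impedance; hits lower the impedance growth signal relative to DMSO.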 The gist of the method: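 Growth-kinetic antagonist readout in 22Rv1 cells, taken 80 h after continuous compound exposure. Activity fitted as signal loss relative to DMSO negative control.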
AR (gene 367), sequence (P10275 whole entry, looked up): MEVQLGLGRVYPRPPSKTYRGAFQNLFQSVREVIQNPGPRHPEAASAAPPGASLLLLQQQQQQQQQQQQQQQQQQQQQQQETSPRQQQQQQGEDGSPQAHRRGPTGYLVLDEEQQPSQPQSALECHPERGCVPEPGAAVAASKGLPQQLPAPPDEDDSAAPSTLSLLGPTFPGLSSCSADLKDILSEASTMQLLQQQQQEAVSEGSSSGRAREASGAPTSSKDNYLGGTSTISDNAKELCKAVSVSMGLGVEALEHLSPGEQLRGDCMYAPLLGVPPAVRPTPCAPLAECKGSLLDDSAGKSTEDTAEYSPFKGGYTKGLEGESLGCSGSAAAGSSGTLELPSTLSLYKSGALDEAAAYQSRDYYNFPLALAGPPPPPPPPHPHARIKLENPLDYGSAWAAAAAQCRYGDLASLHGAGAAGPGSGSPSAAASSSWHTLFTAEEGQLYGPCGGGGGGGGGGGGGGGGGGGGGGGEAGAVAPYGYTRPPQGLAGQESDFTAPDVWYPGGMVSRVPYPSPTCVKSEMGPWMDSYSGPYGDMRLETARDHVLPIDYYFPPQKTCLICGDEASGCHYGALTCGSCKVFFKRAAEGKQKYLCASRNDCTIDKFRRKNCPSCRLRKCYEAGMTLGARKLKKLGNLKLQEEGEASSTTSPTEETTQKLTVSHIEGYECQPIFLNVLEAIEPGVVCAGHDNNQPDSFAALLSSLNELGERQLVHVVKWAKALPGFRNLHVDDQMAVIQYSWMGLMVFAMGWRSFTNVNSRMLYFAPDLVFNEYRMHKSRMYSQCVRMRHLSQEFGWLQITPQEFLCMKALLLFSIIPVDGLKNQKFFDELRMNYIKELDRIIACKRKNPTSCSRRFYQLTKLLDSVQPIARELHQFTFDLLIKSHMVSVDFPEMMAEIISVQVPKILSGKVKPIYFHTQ
On to `Cc1nn(C)c(Oc2ccccc2)c1C=NOCc1ccc(C(=O)OC(C)(C)C)cc1`, for which the half-maximal activity concentration (AC50) is 12.7 µM (active).

For the compound `CCSC(=O)N(CC(C)C)CC(C)C`, the compound was called inactive.

Turning to `CCOC(=O)C(C)Oc1ccc(Oc2nc3ccc(Cl)cc3o2)cc1` (centres undefined), the AC50 is 42.6 µM (active).

As for `CCCN(CCC)C(=O)SCC`, the compound was called inactive.

As to `N#CSCSc1nc2ccccc2s1`, the AC50 is 15.1 µM (active).

As to `CCCOC(=O)c1ccc(C(=O)OCCC)nc1`, the compound was classed as inactive.

As for `O=C(c1ccccc1)C1CCCCC1`, the result was inactive.

The term AC50 denotes the concentration at which the activity in the assay is half-maximal.
